Test results published in PubChem BioAssay (NCATS).
Results filed as inconclusive are left out. Calls of active or inactive are those of the source. The call rests on the fitted dose curve; in most records, active means well fitted cell-killing curve with a large enough effect; inconclusive means small, poorly fitted or top-dose-only effect, or effect the other way; inactive means flat fitted curve, though single readings scatter. Where a SMILES comes first, the peptide text is derived from it. Bridges are numbered along the chain shown (N, C = ends). [ ]: non-standard residue; d: D form. The star is where a group is joined. X1 = CCC(C)C(N)C1=NC(C(=O)*)CS1; dOrn = NCCC[C@@H](N)C(=O)O

What was measured:
Assay in all cases: Primary qHTS to identify gynecologic anti-cancer compounds using libraries of approved drugs and bioactive compounds (AID 1345084); further: nearly all actives have a fitted effect of over 55% in size
Settings in all cases: Gynecologic cancer cell panel viability, ATPlite luminescence, 48 h; series mostly up to 57.5 µM
[1] = tested on: OV90
In short: (§1)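 Cells, 1,000 per well, were allowed to settle for 16 h at 37 C before compound addition. Five concentrations were tested for 48 h, and viability was read by ATPlite luminescence after 15 min at room temperature.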

[2] = tested on: PA-1
In short: as §1

[3] = tested on: SKOV3
In short: as §1

[4] = tested on: Tov-21-G
In short: as §1

[5] = tested on: Tov112D
In short: as §1
On the % scale 0 is the no-effect control and ±100 the full control effect.

CCC(C)C(N)C1=NC(C(=O)N[C@@H](CC(C)C)C(=O)N[C@H](CCC(=O)O)C(=O)N[C@H](C(=O)N[C@H]2CCCCNC(=O)[C@H](CC(N)=O)NC(=O)[C@@H](CC(=O)O)NC(=O)[C@H](Cc3cnc[nH]3)NC(=O)[C@@H](Cc3ccccc3)NC(=O)[C@H]([C@@H](C)CC)NC(=O)[C@@H](CCCN)NC2=O)[C@@H](C)CC)CS1 (stereo not given in full) (X1-L[dE]IK[dOrn]I[dF]H[dD]N; lactam 4-C)
inactive: Potency [1] | Potency [2] | Potency [3] | Potency [4] | Potency [5]

COc1c(C)c(C(=O)c2ccc(N)c(C(=O)O)c2)n2ccccc12
inactive: Potency [1] | Potency [2] | Potency [3] | Potency [4] | Potency [5]

NCCCC[C@H](NC(=O)[C@@H]1Cc2ccccc2CN1C(=O)CCC(=O)c1ccccc1)C(=O)NCC(c1ccccc1)c1ccccc1
inactive: Potency [1] | Potency [2] | Potency [3] | Potency [4] | Potency [5]

CC1C(=O)CC2C3C(O)CC(C(=O)O)C12CC3(C)C (stereo not given)
inactive: Potency [1] | Potency [2] | Potency [3] | Potency [4] | Potency [5]

O=C(/C=C/c1ccc(O)cc1)OC[C@]12O[C@H]1[C@@H](O)[C@@H]1C=CO[C@@H](O[C@@H]3O[C@H](CO)[C@@H](O)[C@H](O)[C@H]3O)[C@@H]12
inactive: Potency [1] | Potency [2] | Potency [3] | Potency [4] | Potency [5]

C[C@@H]1O[C@@H](O[C@H]2[C@H](O[C@H]3[C@H](O[C@H]4CC[C@@]5(CO)C(CC[C@]6(C)C5CC=C5C7CC(C)(C)C[C@@H](O)[C@]7(C)CC[C@]56C)C4(C)C)O[C@H](C(=O)O)[C@@H](O)[C@@H]3O)OC[C@@H](O)[C@@H]2O)[C@H](O)[C@H](O)[C@H]1O (stereo not given in full)
inactive: activity change, negative = cytotoxicity [1] -1.83% [at 11.6 µM] | activity change, negative = cytotoxicity [2] 6.18% [at 11.6 µM] | activity change, negative = cytotoxicity [3] 0.621% [at 11.6 µM] | activity change, negative = cytotoxicity [4] 0.307% [at 11.6 µM] | activity change, negative = cytotoxicity [5] -0.127% [at 11.6 µM]

C/C(=C\CCC(C)(O)c1ccc(C)cc1)C(=O)O (stereo not given)
inactive: Potency [1] | Potency [2] | Potency [3] | Potency [4] | Potency [5]

COC(=O)[C@@]1(C)CC[C@]2(C(=O)O[C@@H]3O[C@H](CO)[C@@H](O)[C@H](O)[C@H]3O)CC[C@]3(C)C(=CCC4[C@@]5(C)CC[C@H](O[C@@H]6O[C@H](C(=O)O)[C@@H](O)[C@H](O)[C@H]6O)C(C)(C)C5CC[C@]43C)[C@@H]2C1 (stereo not given in full)
inactive: activity change, negative = cytotoxicity [1] -2.61% [at 11.6 µM] | activity change, negative = cytotoxicity [2] -17.6% [at 11.6 µM] | activity change, negative = cytotoxicity [3] -12.6% [at 11.6 µM] | activity change, negative = cytotoxicity [4] 1.4% [at 11.6 µM] | activity change, negative = cytotoxicity [5] -8.48% [at 11.6 µM]

CC(=O)OCCC(C)CCC1C(C)(O)CCC2C(C)(C)CCCC21C (stereo not given)
inactive: Potency [1] | Potency [2] | Potency [3] | Potency [4] | Potency [5]

C[C@@H]1O[C@@H](O[C@@H]2[C@@H](O)[C@H](O[C@@H]3[C@@H](O)[C@@H](O)[C@H](O[C@H]4[C@H](OC(=O)[C@]56CCC(C)(C)C[C@H]5C5=CCC7[C@@]8(C)C[C@H](O)[C@H](O[C@@H]9O[C@H](C(=O)O)[C@@H](O)[C@H](O)[C@H]9O)[C@@](C)(CO)C8[C@H](O)C[C@@]7(C)[C@]5(C)CC6)OC[C@H](O)[C@@H]4O)O[C@H]3C)OC[C@H]2O)[C@H](O)[C@H](O)[C@H]1O (stereo not given in full)
inactive: activity change, negative = cytotoxicity [1] -1.61% [at 6.55 µM] | activity change, negative = cytotoxicity [2] 3.21% [at 6.55 µM] | activity change, negative = cytotoxicity [3] -6.44% [at 6.55 µM] | activity change, negative = cytotoxicity [4] -4.43% [at 6.55 µM] | activity change, negative = cytotoxicity [5] 4.06% [at 6.55 µM]

C[C@@H](OC(=O)/C=C/c1ccc(O)cc1)C1=C[C@]2(C=C[C@@H]3C(C(=O)O)=CO[C@@H](O[C@@H]4O[C@H](CO[C@@H]5O[C@H](CO)[C@@H](O)[C@H](O)[C@H]5O)[C@@H](O)[C@H](O)[C@H]4O)[C@@H]32)OC1=O
inactive: Potency [1] | Potency [2] | Potency [3] | Potency [4] | Potency [5]

CO/N=C(/C(=O)N[C@@H]1C(=O)N2C(C(=O)O)=C(CSC(=O)c3ccco3)CS[C@H]12)c1csc(N)n1
inactive: Potency [1] | Potency [2] | Potency [3] | Potency [4] | Potency [5]

O=C(OCC12OC1C=CC(OC(=O)c1ccccc1)C2O)c1ccccc1 (stereo not given)
inactive: Potency [1] | Potency [2] | Potency [3] | Potency [4] | Potency [5]

CC(C)C1=CCC(C)(O)C(OC2OC(CO)C(O)C(O)C2O)C1 (stereo not given)
inactive: Potency [1] | Potency [2] | Potency [3] | Potency [4] | Potency [5]
